Compound in the assay: C#CCNC(=O)CCSSCCC(=O)NCCc1ccc(C=O)c(C=O)c1
The assay can be described thus: lysine labeling ratio R10:1 (500 µM / 50 µM probe), SILAC-ABPP in living cells; higher = lower intrinsic lysine reactivity toward the probe, active = 2 or less. As to conditions: HeLa; probe concentrations 500 vs 50 µM. A digest of the protocol: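 Living SILAC light and heavy HeLa cells in PBS at room temperature were treated with an alkyne-tagged, disulfide-linked lysine probe at 50 µM or 500 µM, with forward and reverse label swaps. The mixed lysates were clicked to biotin-azide, digested with trypsin, captured on neutravidin, released with DTT, alkylated and run by LC-MS/MS on a TIMS-TOF Pro. R for each lysine is the filtered median high-probe/low-probe MS1 peptide ratio, taken again as the median over forward and reverse replicates. Any value above 20 is set to 20.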
UniProt Q15149, sequence (Q15149 whole entry): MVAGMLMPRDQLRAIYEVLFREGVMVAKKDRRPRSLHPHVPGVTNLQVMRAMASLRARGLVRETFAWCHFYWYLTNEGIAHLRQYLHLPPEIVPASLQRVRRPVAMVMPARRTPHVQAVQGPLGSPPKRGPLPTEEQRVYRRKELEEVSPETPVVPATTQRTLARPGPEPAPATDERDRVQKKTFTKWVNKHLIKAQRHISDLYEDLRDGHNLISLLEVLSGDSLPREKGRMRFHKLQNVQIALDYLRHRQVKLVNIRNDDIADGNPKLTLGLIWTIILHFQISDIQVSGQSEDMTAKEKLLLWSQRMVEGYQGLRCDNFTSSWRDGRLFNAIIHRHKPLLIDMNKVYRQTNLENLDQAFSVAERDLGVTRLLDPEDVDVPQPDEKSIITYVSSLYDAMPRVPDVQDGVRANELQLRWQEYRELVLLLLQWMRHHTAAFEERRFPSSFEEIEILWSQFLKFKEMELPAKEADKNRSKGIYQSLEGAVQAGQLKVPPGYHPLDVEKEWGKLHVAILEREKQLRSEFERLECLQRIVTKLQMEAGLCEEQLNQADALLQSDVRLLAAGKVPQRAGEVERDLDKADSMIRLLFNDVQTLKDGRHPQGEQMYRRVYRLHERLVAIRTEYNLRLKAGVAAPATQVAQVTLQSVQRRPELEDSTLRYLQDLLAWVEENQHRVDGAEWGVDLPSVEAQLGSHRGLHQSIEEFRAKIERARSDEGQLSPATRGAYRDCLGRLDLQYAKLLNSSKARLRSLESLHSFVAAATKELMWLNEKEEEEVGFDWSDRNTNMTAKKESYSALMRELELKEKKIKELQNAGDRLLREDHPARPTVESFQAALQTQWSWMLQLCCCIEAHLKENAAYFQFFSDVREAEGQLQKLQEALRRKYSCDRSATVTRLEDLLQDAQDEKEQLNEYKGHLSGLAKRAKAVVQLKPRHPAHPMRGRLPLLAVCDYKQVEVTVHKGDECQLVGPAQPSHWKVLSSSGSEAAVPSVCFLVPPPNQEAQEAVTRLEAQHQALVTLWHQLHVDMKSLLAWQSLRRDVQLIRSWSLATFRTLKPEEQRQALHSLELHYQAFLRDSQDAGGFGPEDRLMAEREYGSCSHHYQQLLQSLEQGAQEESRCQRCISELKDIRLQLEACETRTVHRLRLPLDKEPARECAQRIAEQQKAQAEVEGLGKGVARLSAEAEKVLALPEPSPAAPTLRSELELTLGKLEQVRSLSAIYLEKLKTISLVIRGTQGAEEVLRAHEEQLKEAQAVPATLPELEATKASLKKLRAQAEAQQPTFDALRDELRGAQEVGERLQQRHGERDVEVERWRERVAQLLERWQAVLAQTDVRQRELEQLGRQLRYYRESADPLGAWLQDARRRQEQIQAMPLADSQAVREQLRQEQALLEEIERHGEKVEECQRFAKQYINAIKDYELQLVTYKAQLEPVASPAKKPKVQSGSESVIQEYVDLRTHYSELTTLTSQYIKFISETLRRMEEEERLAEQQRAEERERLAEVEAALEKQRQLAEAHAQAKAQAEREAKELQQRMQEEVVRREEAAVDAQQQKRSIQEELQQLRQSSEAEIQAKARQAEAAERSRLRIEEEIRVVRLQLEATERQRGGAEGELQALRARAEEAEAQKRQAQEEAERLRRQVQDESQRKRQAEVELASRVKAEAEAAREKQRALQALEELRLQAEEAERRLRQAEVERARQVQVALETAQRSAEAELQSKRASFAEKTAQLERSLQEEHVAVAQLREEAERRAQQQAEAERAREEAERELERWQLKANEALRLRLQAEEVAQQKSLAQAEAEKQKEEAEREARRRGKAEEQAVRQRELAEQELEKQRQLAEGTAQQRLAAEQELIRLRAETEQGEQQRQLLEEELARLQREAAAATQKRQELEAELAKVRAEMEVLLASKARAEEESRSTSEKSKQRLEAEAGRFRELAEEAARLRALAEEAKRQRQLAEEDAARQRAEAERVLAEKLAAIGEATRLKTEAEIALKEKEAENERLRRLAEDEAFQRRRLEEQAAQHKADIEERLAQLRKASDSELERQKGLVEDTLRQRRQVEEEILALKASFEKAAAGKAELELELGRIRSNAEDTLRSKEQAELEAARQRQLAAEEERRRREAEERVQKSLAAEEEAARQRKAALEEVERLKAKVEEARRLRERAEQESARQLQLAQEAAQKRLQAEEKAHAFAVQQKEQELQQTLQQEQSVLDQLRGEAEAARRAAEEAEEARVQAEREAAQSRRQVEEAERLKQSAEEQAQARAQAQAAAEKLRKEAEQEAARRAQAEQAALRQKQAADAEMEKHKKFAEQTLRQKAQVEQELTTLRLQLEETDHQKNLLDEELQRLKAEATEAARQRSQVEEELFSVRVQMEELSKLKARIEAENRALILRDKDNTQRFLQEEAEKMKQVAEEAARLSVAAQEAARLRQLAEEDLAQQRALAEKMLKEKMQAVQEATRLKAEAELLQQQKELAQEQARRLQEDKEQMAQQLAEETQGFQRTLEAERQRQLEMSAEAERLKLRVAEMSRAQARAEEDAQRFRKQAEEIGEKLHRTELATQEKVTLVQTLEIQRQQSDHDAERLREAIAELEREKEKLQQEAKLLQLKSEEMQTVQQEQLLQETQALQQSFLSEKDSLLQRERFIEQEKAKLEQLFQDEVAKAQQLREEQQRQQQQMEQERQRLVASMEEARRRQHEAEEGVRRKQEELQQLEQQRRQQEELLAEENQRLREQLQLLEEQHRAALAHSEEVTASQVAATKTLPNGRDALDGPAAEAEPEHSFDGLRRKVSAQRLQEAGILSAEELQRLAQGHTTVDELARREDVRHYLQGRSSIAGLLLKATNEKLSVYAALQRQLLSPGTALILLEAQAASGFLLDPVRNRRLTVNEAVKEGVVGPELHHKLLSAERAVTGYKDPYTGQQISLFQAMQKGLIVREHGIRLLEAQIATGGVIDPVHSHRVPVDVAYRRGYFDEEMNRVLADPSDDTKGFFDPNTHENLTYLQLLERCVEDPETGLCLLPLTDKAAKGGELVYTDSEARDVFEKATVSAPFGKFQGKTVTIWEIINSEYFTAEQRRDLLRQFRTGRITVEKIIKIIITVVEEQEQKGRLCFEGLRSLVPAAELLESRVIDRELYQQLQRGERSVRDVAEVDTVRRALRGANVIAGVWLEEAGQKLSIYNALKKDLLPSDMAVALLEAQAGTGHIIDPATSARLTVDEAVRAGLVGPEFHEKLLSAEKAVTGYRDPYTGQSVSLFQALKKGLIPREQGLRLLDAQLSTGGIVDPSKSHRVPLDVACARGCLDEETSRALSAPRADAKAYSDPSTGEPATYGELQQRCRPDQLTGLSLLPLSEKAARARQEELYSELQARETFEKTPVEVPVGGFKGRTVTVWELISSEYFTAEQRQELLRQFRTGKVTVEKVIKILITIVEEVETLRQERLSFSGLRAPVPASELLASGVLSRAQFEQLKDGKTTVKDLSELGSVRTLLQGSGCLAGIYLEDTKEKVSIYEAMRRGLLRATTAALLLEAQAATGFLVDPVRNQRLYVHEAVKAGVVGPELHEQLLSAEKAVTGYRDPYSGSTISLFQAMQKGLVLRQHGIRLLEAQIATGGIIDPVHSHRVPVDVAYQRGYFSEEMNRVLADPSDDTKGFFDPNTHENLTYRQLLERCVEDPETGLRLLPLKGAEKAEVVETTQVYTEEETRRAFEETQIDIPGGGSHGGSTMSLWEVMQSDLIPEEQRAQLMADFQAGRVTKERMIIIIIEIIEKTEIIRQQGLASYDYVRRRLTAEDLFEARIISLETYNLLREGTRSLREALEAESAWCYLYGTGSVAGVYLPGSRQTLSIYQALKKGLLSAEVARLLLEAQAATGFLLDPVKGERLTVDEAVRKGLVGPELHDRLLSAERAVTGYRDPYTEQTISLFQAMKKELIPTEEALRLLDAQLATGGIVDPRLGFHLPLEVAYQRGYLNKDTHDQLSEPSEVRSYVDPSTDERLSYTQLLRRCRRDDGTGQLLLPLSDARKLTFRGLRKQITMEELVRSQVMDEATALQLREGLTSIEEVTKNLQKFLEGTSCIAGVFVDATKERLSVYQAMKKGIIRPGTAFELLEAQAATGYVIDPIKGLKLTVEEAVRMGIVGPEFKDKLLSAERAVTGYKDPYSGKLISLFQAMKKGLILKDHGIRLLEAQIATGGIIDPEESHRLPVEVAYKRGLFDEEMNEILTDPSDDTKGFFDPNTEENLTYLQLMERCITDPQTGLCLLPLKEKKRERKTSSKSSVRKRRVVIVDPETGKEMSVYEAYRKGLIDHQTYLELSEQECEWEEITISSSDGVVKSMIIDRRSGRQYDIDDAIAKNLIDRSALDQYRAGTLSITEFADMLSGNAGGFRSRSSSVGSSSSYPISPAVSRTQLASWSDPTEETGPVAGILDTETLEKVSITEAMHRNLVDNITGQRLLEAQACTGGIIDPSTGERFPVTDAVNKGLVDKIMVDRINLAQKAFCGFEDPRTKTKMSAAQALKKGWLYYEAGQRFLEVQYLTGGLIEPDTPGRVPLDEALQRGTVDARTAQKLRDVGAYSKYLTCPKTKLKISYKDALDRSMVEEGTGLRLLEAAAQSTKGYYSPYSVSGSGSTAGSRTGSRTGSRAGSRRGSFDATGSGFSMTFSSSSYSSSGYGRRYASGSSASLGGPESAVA
UniProt Q9UPY5, sequence (Q9UPY5 whole entry): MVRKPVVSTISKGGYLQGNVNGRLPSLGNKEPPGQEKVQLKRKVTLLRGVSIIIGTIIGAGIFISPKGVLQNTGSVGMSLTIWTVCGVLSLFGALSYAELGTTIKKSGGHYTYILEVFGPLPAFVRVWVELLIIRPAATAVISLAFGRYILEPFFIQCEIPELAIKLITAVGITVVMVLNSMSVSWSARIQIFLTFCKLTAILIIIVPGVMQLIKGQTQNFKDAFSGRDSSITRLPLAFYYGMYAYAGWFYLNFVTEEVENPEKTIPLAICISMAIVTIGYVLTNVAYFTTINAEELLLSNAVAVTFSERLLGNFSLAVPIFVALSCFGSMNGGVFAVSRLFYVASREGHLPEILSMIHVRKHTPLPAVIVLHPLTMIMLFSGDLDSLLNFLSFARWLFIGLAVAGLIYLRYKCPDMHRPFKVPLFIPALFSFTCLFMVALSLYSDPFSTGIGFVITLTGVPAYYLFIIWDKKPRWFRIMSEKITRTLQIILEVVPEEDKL
In the case of “CSE1L (lysine site: K158) (UniProt P55060)”, the “lysine labeling ratio R10:1” value is 3.34 (inactive).

As to “TGFBI (lysine site: K676) (UniProt Q15582)”, the “lysine labeling ratio R10:1” value was 3.4 (inactive). As for UniProt P60842 (lysine site: K54), the figure is 1.77 (active); as for “HSPE1 (lysine site: K99) (UniProt P61604)”, 4.89 (inactive).

Turning to “WNT5A (lysine site: K283) (UniProt P41221)”, the “lysine labeling ratio R10:1” value was 3.04 (inactive).

In the case of “TAGLN2 (lysine site: K171) (UniProt P37802)”, the “lysine labeling ratio R10:1” value is 8.2 (inactive). In the case of “FLNB (lysine site: K2088) (UniProt O75369)”, the “lysine labeling ratio R10:1” value is 2.27 (inactive). In the case of UniProt Q15149 (lysine site: K2706), the “lysine labeling ratio R10:1” value is 3.69 (inactive).

As for “HSPD1 (lysine site: K301) (UniProt P10809)”, the “lysine labeling ratio R10:1” value is 2.58 (inactive). As for “EDIL3 (lysine site: K426) (UniProt O43854)”, the “lysine labeling ratio R10:1” value is 2.91 (inactive). Regarding UniProt Q9NYU2 (lysine site: K356), the “lysine labeling ratio R10:1” value is 1.45 (active). Consider UniProt P68366 (lysine site: K112), for which the “lysine labeling ratio R10:1” value was 2.82 (inactive). Consider “CD97 (lysine site: K422) (UniProt P48960)”, for which the “lysine labeling ratio R10:1” value is 2.07 (inactive).

Take UniProt Q5XKE5 (lysine site: K253): the “lysine labeling ratio R10:1” value is 2.87 (inactive). With “PTGES2 (lysine site: K225) (UniProt Q9H7Z7)”, the “lysine labeling ratio R10:1” value is 1.93 (active). Turning to “CCT3 (lysine site: K203) (UniProt P49368)”, the “lysine labeling ratio R10:1” value is 4.58 (inactive). Regarding “CCT5 (lysine site: K214) (UniProt P48643)”, the “lysine labeling ratio R10:1” value was 1.21 (active). Turning to “SPTBN1 (lysine site: K1459) (UniProt Q01082)”, the “lysine labeling ratio R10:1” value is 0.588 (active). Take “SEMA3C (lysine site: K570) (UniProt Q99985)”: the “lysine labeling ratio R10:1” value is 8.1 (inactive). Take “IGF1R (lysine site: K713) (UniProt P08069)”: the “lysine labeling ratio R10:1” value is 2.62 (inactive).

Turning to UniProt Q15149 (lysine site: K932), the “lysine labeling ratio R10:1” value is 6.51 (inactive). Take “FLNA (lysine site: K1824) (UniProt P21333)”: the “lysine labeling ratio R10:1” value is 5.16 (inactive). As to “CAPZB (lysine site: K237) (UniProt P47756)”, the “lysine labeling ratio R10:1” value is 1.4 (active). With “SLC3A2 (lysine site: K298) (UniProt P08195)”, the “lysine labeling ratio R10:1” value is 6.33 (inactive).

For “SEMA3C (lysine site: K416) (UniProt Q99985)”, the “lysine labeling ratio R10:1” value is 2.36 (inactive). Regarding “CSRP1 (lysine site: K178) (UniProt P21291)”, the “lysine labeling ratio R10:1” value is 0.76 (active).

For “ITGB1 (lysine site: K107) (UniProt P05556)”, the “lysine labeling ratio R10:1” value was 1.41 (active). With “PDCD6IP (lysine site: K285) (UniProt Q8WUM4)”, the “lysine labeling ratio R10:1” value was 15.7 (inactive).

Regarding “COL5A1 (lysine site: K905) (UniProt P20908)”, the “lysine labeling ratio R10:1” value is 3.42 (inactive).

With “KTN1 (lysine site: K617) (UniProt Q86UP2)”, the “lysine labeling ratio R10:1” value is 1.17 (active).

Regarding “DYNC1H1 (lysine site: K3480) (UniProt Q14204)”, the “lysine labeling ratio R10:1” value is 1.73 (active). Then MSN (lysine site: K63) (UniProt P26038), with 1.1 (active). “TGFBI (lysine site: K53) (UniProt Q15582)”: the “lysine labeling ratio R10:1” value is 1.28 (active). For “CTTN (lysine site: K235) (UniProt Q14247)”, the “lysine labeling ratio R10:1” value was 1.56 (active). Then “TPM4 (lysine site: K44) (UniProt P67936)”, with 1.15 (active); and “SLC7A11 (lysine site: K222) (UniProt Q9UPY5)”, with 2.71 (inactive); and “G6PD (lysine site: K360) (UniProt P11413)”, with 2.07 (inactive).

As for “RPL3 (lysine site: K250) (UniProt P39023)”, the “lysine labeling ratio R10:1” value is 2.54 (inactive). In the case of “MCAM (lysine site: K153) (UniProt P43121)”, the “lysine labeling ratio R10:1” value was 4.14 (inactive). UniProt Q15149 (lysine site: K3968): the “lysine labeling ratio R10:1” value was 2.71 (inactive).

The values above are taken from the supplement of paper PMC11001985.
